# Measured values taken from PubChem BioAssay (NCI).
# Where “and” joins values, the source holds several entries; their conditions need not be identical. Identical values can stand only once. This is part of a sample that, as a whole, favours compounds with a hit. Of some 83,000 tested, about 20% had one in any assay.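 96-well plates, one dose, 48 hours. Percent growth reported; active if below 10.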 Unmarked numbers belong to inactive results. Calls of active or inactive are those of the source.
# Columns and labels:
# Test in all cases: NCI-60 one-dose screen, 48 h (100 = growth as untreated, 0 = no growth, -100 = all killed)
# Conditions in all cases: 10 µM unless noted
# NCI-H23 lung = tested on: NCI-H23 lung
# NCI-H226 lung = tested on: NCI-H226 lung
# NCI-H322M lung = tested on: NCI-H322M lung
# HOP-62 NSCLC = tested on: HOP-62 NSCLC
# NCI-H460 lung = tested on: NCI-H460 lung
# HOP-92 NSCLC = tested on: HOP-92 NSCLC
# NCI-H522 lung = tested on: NCI-H522 lung
# A549/ATCC NSCLC = tested on: A549/ATCC NSCLC
# 786-0 renal = tested on: 786-0 renal
# COLO 205 colon = tested on: COLO 205 colon
Compound,growth (NCI-H23 lung),growth (NCI-H226 lung),growth (NCI-H322M lung),growth (HOP-62 NSCLC),growth (NCI-H460 lung),growth (HOP-92 NSCLC),growth (NCI-H522 lung),growth (A549/ATCC NSCLC),growth (786-0 renal),growth (COLO 205 colon)
O=C(N/N=C/c1ccsc1)c1[nH]c2ccc(Br)cc2c1-c1ccccc1,-78% (active),-49.5% (active),-7.27% (active),-64.7% (active),-72.5% (active),-50.5% (active),-70.9% (active),3.43% (active),-60.8% (active),-63.1% (active)
COc1ccc(N=Nc2c(N)nn3c(-c4ccc(F)cc4)ccnc23)cc1,43.7%,87.8%,84.3%,34.6%,64.7%,100%,86.5%,43%,92.3%,94.4%
O=C(c1ccc(Cl)cc1)C1[C@H](c2ccccc2Cl)[C@@H](c2ccccc2)NC12C(=O)Nc1ccccc12 (stereo not given in full),-50.2% (active),-67.5% (active),12.5%,-40.9% (active),-57.2% (active),-48% (active),-30.9% (active),3.68% (active),-58.4% (active),-87.8% (active)
COc1cc(C2CC(c3ccc(F)cc3)=Nc3c(N)nc(N)nc3N2)ccc1Oc1nc(Nc2ccc(F)cc2)nc(N(C)C)n1 (stereo not given),70%,85.8%,105%,86.3%,10.1%,36.8%,60.6%,58.5%,43.9%,56.2%
Cc1ccc(C(=O)Nc2cc(-n3ccnc3)cc(C(F)(F)F)c2)cc1-n1cc(-c2cnc3cccnn23)nn1,82%,89.9%,113%,107%,97%,78.8%,102%,101%,103%,42.2%
O=CNc1ccc(-n2cnc3cc(-c4ccc(O)cc4)ccc32)cc1,86.5%,83.5%,91.1%,85.6%,87.4%,96.5%,82.1%,86.9%,101%,136%
COc1ccc(-c2cc(C(=O)N=Nc3c(O)[nH]c4ccc(Cl)cc34)c3ccccc3n2)cc1,14.3%,81.8%,79%,-20.9% (active),0.622% (active),117%,-16.1% (active),-4.4% (active),72.4%,7.83% (active)
FC(F)(F)c1cc2c(Cl)ncnc2n1CCN1CCOCC1,62.9%,91.4%,74.9%,91.5%,86%,107%,-80.3% (active),92.3%,99.3%,79.5%
O=C(CSc1nnc(-c2ccc(-c3nc4ccccc4[nH]3)cc2)o1)Nc1ccccc1,63.1%,76.1%,84.4%,63.2%,12%,54.1%,78%,51.8%,22%,118%
CCCN(CCC)S(=O)(=O)c1ccc(C(=O)O)cc1.CCCN(CCC)S(=O)(=O)c1ccc(C(=O)O)cc1.[Cl][Pt+2][Cl].[NH2-].[NH2-],-44.1% (active),23.2%,42.6%,30.4%,0.596% (active),5.16% (active),-54.9% (active),33%,14%,-57.7% (active)
O=C(N/N=C/c1c[nH]c2ccccc12)Nc1ccccc1Cl,1.51% (active),19.8%,41.7%,18.4%,1.98% (active),3.23% (active),-41.8% (active),15.2%,-41.4% (active),-39.7% (active)
COc1ccc(NC(=O)CSc2nnc(-c3ccc(-c4nc5ccc(Cl)cc5[nH]4)cc3)o2)cc1,-15.7% (active),-18.8% (active),35%,-25.4% (active),-17.2% (active),4.79% (active),6.93% (active),1.75% (active),-64.4% (active),69.4%
CSc1ccc(OCc2nc3ccccc3n2-c2cccc(NS(C)(=O)=O)c2)cc1,92.3% and 81.1%,100% and 88.1%,106% and 105%,114% and 75.1%,114% and 73.3%,80.1% and 93.1%,105% and 96.7%,104% and 87.1%,114% and 97.3%,120% and 91.4%
Cc1cnc2ccc(Oc3ccccc3-c3ccccc3)nn12,96.6%,106%,103%,124%,118%,122%,108%,117%,102%,131%
O=C1Nc2ccccc2/C1=C\c1ccc(OCC(=O)c2ccc(Br)cc2)cc1,50.9%,71.6%,87.5%,104%,58.5%,75.5%,61.4%,58.4%,89.8%,65.9%
COc1ccc(-n2c(NC(=O)N3CCN(C)CC3)c(C#N)c3ccccc32)cc1,33.8%,11.4%,90.2%,30.5%,30.7%,44%,61.1%,45.3%,44.2%,65.5%
CC(=O)c1ccc2c(N)c(C(=O)Nc3ccc(C(F)(F)F)cc3)sc2n1,41.7%,59.1%,83.2%,58.6%,72.8%,67.1%,59.8%,78.5%,78.1%,83.4%
CCOc1ccccc1[C@H]1C(C(=O)c2ccc(Cl)cc2)C2(N[C@@H]1c1ccccc1)C(=O)Nc1ccc(Br)cc12 (stereo not given in full),-39.1% (active),-68.4% (active),15.8%,7.94% (active),2.95% (active),-46.9% (active),-4.42% (active),41%,-76.5% (active),-82.3% (active)
COc1cc2cc(C(=O)N3C[C@@H](CCl)c4c3cc(OC(=O)N(CCC(=O)N3CCN(C)CC3)[C@H]3CCSSC3)c3ccccc43)[nH]c2c(OC)c1OC,-87% (active),-15.3% (active),-23% (active),-17.8% (active),-72.6% (active),-7.53% (active),-80.5% (active),-37.3% (active),-79.8% (active),-65.7% (active)
COc1ccc(N=Nc2c(N)nn3c(N)c(C#N)c(-c4ccc(F)cc4)nc23)cc1,39.7%,55%,77%,59.6%,61.1%,-3.02% (active),40.7%,86.8%,32%,105%
COC(=O)c1c(C(=O)OC)c2c3ccccc3c3ccccc3n2c1C(=O)C(C)(C)C,82.8%,85.7%,105%,118%,80.3%,55.7%,73.6%,101%,86.6%,80.1%
CS(=O)(=O)Nc1cccc(-n2c(COc3ccc(OC(F)(F)F)cc3)nc3ccccc32)c1,84.7% and 104%,83.3% and 103%,101% and 121%,96.2% and 97.2%,110%,59.6% and 108%,84.8% and 101%,96.1% and 111%,110% and 103%,100% and 113%
CC(=O)c1c2c(c3ccc4c5ccccc5ccc4n13)C(=O)c1ccccc1C2=O,68.4%,54.8%,92.9%,70.7%,28%,94.9%,91.9%,84.1%,78.5%,99.8%
